About 220 (0.56%) of roughly 39,000 compounds showed activity. The entries come from a sample that favours actives as a whole.
system: Escherichia coli K-12 BW25113; assay: relative growth (OD600 normalised to plate interquartile mean) (fraction); higher = less growth inhibition, active = 0.2 or less; conditions: 50 µM; LB; incubation time: overnight (16-24 h)
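Further: Wild-type cells incubated without shaking, value is the mean of two biological replicates.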

Structure (SMILES)	relative growth
COc1ccc(NC(=O)N(C)C[C@@H]2Oc3ccc(NC(=O)Nc4ccc(C(F)(F)F)cc4)cc3C(=O)N([C@@H](C)CO)C[C@H]2C)cc1	1.03 (inactive)
CO[C@@H]1CN(C)C(=O)c2cc(NC(=O)c3ccc(F)cc3)ccc2OC[C@@H](C)N(C(=O)CN(C)C)C[C@H]1C	0.988 (inactive)
NCCONC(=O)[C@@H]1CC[C@@H]2CN1C(=O)N2OS(=O)(=O)O	0.0923 (active)
Cc1noc(C)c1NC(=O)Nc1ccc2c(c1)CC(=O)N([C@@H](C)CO)C[C@H](C)[C@H](CN(C)S(=O)(=O)c1ccccc1)O2	0.971 (inactive)
CON=C(C(=O)NC1C(=O)N2C(C(=O)OC(C)OC(C)=O)=C(COC(N)=O)CSC12)c1ccco1 (stereo not drawn)	0.881 (inactive)
CC1CCc2cc(F)cc3c(=O)c(C(=O)O)cn1c23 (stereo not drawn)	0.0455 (active)
Cc1noc(C)c1S(=O)(=O)Nc1ccc2c(c1)CC(=O)N([C@H](C)CO)C[C@H](C)[C@H](CN(C)S(=O)(=O)c1c(C)noc1C)O2	1.01 (inactive)
Clc1nc(-c2ccccn2)nc2scc(-c3ccccc3)c12	0.979 (inactive)
Cc1cn([C@H]2C[C@@H](NC(=O)C(C)(C)C)[C@@H](CO)O2)c(=O)[nH]c1=O	1.02 (inactive)
CCCCCCCCCCCCCCCC[N+](C)(C)C	0.0755 (active)
NC[C@@H]1O[C@H](O[C@H]2[C@@H](O)[C@H](O[C@@H]3[C@@H](O)[C@H](N)C[C@H](N)[C@H]3O[C@@H]3O[C@H](CO)[C@@H](O)C[C@H]3N)O[C@@H]2CO)[C@H](N)[C@@H](O)[C@@H]1O[C@H]1O[C@H](CO)[C@@H](O)[C@H](O)[C@@H]1O	1.01 (inactive)
CC(=CC(=O)OCCCCCCCCC(=O)O)CC1OCC(CC2OC2C(C)C(C)O)C(O)C1O (stereo not drawn)	0.526 (inactive)
C=C1c2cccc(O)c2C(=O)C2=C(O)[C@]3(O)C(O)=C(C(N)=O)C(=O)[C@@H](N(C)C)[C@@H]3[C@@H](O)[C@H]12	0.225 (inactive)
COC1=C(OC)C(=O)C(CCCCCCCCCCO)=C(C)C1=O	1.05 (inactive)
NC(=O)[C@@H]1CC[C@@H]2CN1C(=O)N2OS(=O)(=O)O	0.19 (active)
CN(C)C1C(O)=C(C(N)=O)C(=O)C2(O)C(O)=C3C(=O)c4c(O)cccc4C(C)(O)C3CC12.Cl (stereo not drawn)	0.056 (active)
CC[C@@H](C)CCCC(=O)N[C@@H](CCN)C(=O)N[C@H](C(=O)N[C@@H](CCN)C(=O)N[C@H]1CCNC(=O)[C@H]([C@@H](C)O)NC(=O)[C@H](CCN)NC(=O)[C@H](CCN)NC(=O)[C@H](CC(C)C)NC(=O)[C@@H](CC(C)C)NC(=O)[C@H](CCN)NC1=O)[C@@H](C)O	0.262 (inactive)
C[C@H]1CN([C@@H](C)CO)C(=O)c2cc(-c3ccc(C(=O)N(C)C)cc3)cnc2O[C@H]1CN(C)C(=O)c1ccncc1	0.964 (inactive)
CC[C@H]1OC(=O)C[C@@H](O)[C@H](C)[C@@H](O[C@@H]2O[C@H](C)C[C@H](N(C)C)[C@H]2O)[C@@H](CC=O)C[C@@H](C)C(=O)/C=C/[C@]2(C)O[C@H]2[C@@H]1C	0.149 (active)
O=P(O)(O)CN(CCN(CP(=O)(O)O)CP(=O)(O)O)CP(=O)(O)O	0.926 (inactive)
C[C@H](CO)N1C[C@H](C)[C@@H](CN(C)Cc2ccc3c(c2)OCO3)Oc2ccc(NC(=O)CCCN(C)C)cc2CC1=O	0.975 (inactive)
O=C(O)c1cn(C2CC2)c2cc(N3CCNCC3)c(F)cc2c1=O	0.0478 (active)
C[C@H]1CN([C@@H](C)CO)C(=O)c2cc(-c3ccncc3)cnc2O[C@H]1CN(C)S(=O)(=O)c1ccccc1	1.01 (inactive)
C[C@H]1CN([C@@H](C)CO)C(=O)Cc2cc(NC(=O)Nc3ccc(C(F)(F)F)cc3)ccc2O[C@@H]1CN(C)C(=O)Nc1ccc(F)cc1	1.01 (inactive)
COc1cc(Cc2cnc(N)nc2N)cc(OC)c1OC	0.044 (active)
NC(=O)c1cc[n+](CC2=C(C(=O)[O-])N3C(=O)C(NC(=O)Cc4cccs4)C3SC2)cc1 (stereo not drawn)	0.634 (inactive)
NC[C@H]1O[C@H](O[C@H]2[C@H](O[C@@H]3O[C@H](CO)[C@@H](O)[C@H]3O)[C@@H](O)[C@H](N)C[C@@H]2N)[C@H](N)[C@@H](O)[C@@H]1O	0.515 (inactive)

Structure (SMILES)	relative growth
C[C@@H](O)[C@H]1C(=O)N2C(C(=O)O)=C(SCCNC=N)C[C@H]12	1.01 (inactive)
C[C@H](CCC(=O)NCCS(=O)(=O)O)[C@H]1CC[C@H]2[C@@H]3[C@H](O)C[C@@H]4C[C@H](O)CC[C@]4(C)[C@H]3C[C@H](O)[C@]12C	1.01 (inactive)
CCCCC(O)c1ccccc1 (stereo not drawn)	0.973 (inactive)
Cc1ccc(S(=O)(=O)Nc2ccc3c(c2)C(=O)N([C@H](C)CO)C[C@@H](C)[C@@H](CN(C)C(=O)c2ccccc2)OCCCC[C@H](C)O3)cc1	1.01 (inactive)
CCCN1C[C@H](C)[C@@H](O)[C@](C)(O)[C@@H](CC)OC(=O)[C@H](C)[C@@H](O[C@H]2C[C@@](C)(OC)[C@@H](O)[C@H](C)O2)[C@H](C)[C@@H](O[C@@H]2O[C@H](C)C[C@H](N(C)C)[C@H]2O)[C@](C)(O)C[C@H]1C	0.116 (active)
CCCCCCCCCCCCCCCCOP(=O)([O-])OCC[N+](C)(C)C	1 (inactive)
C=C1C(=O)O[C@@H]2/C=C(\CO[C@@H]3O[C@H](CO)[C@@H](O)[C@H](O)[C@H]3O)CC/C=C3\C[C@H](OC3=O)[C@@H]12	0.997 (inactive)
CCC(=O)OC1C(OC2C(C)C(OC3CC(C)(OC)C(O)C(C)O3)C(C)C(=O)OC(CC)C(C)(O)C(O)C(C)C(=O)C(C)CC2(C)O)OC(C)CC1N(C)C.CCCCCCCCCCCCOS(=O)(=O)O (stereo not drawn)	0.953 (inactive)
CC(C)(C)[S@](=O)N1Cc2cc(C(=O)N3CCCCC3)nc(-c3cccc(-c4ccc(C#N)cc4)c3)c2[C@@H]1CCO	1 (inactive)
CC1CCC2(C)C(C=O)=CCCC2C1(C)CC1OC(O)C(=O)C12CO2 (stereo not drawn)	0.0462 (active)
Cc1nnsc1-c1onc(C)c1C(N)=O	0.866 (inactive)
C[C@H](CO)N1C[C@H](C)[C@H](CN(C)Cc2ccccc2)Oc2c(NC(=O)Nc3cccc4ccccc34)cccc2C1=O	1 (inactive)
CC[C@@H](O)C[C@H]1CC[C@H]([C@@H](C)C(=O)O[C@@H](C)C[C@H]2CC[C@H]([C@@H](C)C(=O)O[C@@H](C)C[C@H]3CC[C@H]([C@@H](C)C(=O)O[C@@H](C)C[C@H]4CC[C@H]([C@@H](C)C(=O)O)O4)O3)O2)O1	1.06 (inactive)
CCC(=O)O[C@H]1[C@H](O[C@@H]2[C@@H](C)[C@H](O[C@H]3C[C@@](C)(OC)[C@@H](O)[C@H](C)O3)[C@@H](C)C(=O)O[C@H](CC)[C@@](C)(O)[C@H](O)[C@@H](C)C(=O)[C@H](C)C[C@@]2(C)O)O[C@H](C)C[C@@H]1N(C)C	0.947 (inactive)
CC(C)CNC(=O)C[C@H]1NCCNC1=O	0.923 (inactive)
C[C@@H]1CN([C@@H](C)CO)C(=O)c2cc(NC(=O)C3CCCCC3)ccc2O[C@@H](C)CCCCO[C@H]1CN(C)Cc1ccc(C(=O)O)cc1	0.977 (inactive)
NCC1OC(OC2C(N)CC(N)C(OC3OC(CO)C(O)C(N)C3O)C2O)C(N)C(O)C1O.O=S(=O)(O)O (stereo not drawn)	0.0483 (active)
COc1ccc([Si](C)(C)[C@@H]2[C@@H](CC(=O)N3CCC[C@H]3CO)O[C@]3(C(=O)N(Cc4cccc(N5CCCCC5=O)c4)c4ccccc43)[C@H]2C)cc1	1.02 (inactive)
CNC[C@@H]1Oc2cc(C#CCN(C)C)ccc2S(=O)(=O)N([C@@H](C)CO)C[C@H]1C	0.981 (inactive)
C[C@H]1CN([C@@H](C)CO)C(=O)CCCn2nncc2CO[C@@H]1CN(C)Cc1cccc2c1OCCCO2	0.992 (inactive)
CC(=O)N[C@H](C)c1cn(C)nc1C	1.03 (inactive)
COC(=O)C[C@@H]1CC[C@@H]2[C@@H](COc3ccc(NS(=O)(=O)c4ccccc4Cl)cc3C(=O)N2C)O1	1.03 (inactive)
CN(C)CC(=O)N[C@@H]1C=C[C@H](CC(=O)O)O[C@H]1CO	0.997 (inactive)
CC(C)[C@@H](CC[C@@H](C)[C@H]1CC[C@H]2[C@@H]3[C@H](O)C[C@H]4C[C@@H](NCCCNCCCCNCCCN)CC[C@]4(C)[C@H]3CC[C@]12C)OS(=O)(=O)O	0.152 (active)
Cc1noc(C)c1NC(=O)Nc1cccc2c1O[C@H](CN(C)Cc1ccc(Oc3ccccc3)cc1)[C@H](C)CN([C@H](C)CO)C2=O	0.982 (inactive)
CCC(NC(C)C)C(O)c1ccc(O)c(O)c1.CS(=O)(=O)O (stereo not drawn)	1.04 (inactive)

— the supplement of paper PMC9446081
